Results published in PubChem BioAssay (NCI).
This is part of a sample that, as a whole, favours compounds with a hit. Of some 83,000 tested, about 20% had one in any assay.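 How to read the values: 0–100, growth inhibition (40 = 60% inhibited); 0, no net growth; -100 to 0, cell death (-40 = 40% of starting cells died; -100 = all dead).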 Calls of active or inactive are those of the source. The calls were made as follows: active = growth percent below 10; inactive = the rest.

Tests used:
Experiment in all cases: NCI-60 one-dose screen, 48 h (100 = growth as untreated, 0 = no growth, -100 = all killed)
Conditions in all cases: 10 µM unless noted
SR leukemia = tested on: SR leukemia
RPMI-8226 leukemia = tested on: RPMI-8226 leukemia
OVCAR-8 ovarian = tested on: OVCAR-8 ovarian
OVCAR-5 ovarian = tested on: OVCAR-5 ovarian
OVCAR-4 ovarian = tested on: OVCAR-4 ovarian
SK-OV-3 ovarian = tested on: SK-OV-3 ovarian
IGROV1 ovarian = tested on: IGROV1 ovarian
OVCAR-3 ovarian = tested on: OVCAR-3 ovarian
HS 578T breast = tested on: HS 578T breast
NCI/ADR-RES ovarian = tested on: NCI/ADR-RES ovarian
T-47D breast = tested on: T-47D breast
BT-549 breast = tested on: BT-549 breast
MDA-MB-435 melanoma = tested on: MDA-MB-435 melanoma
SW-620 colon = tested on: SW-620 colon
MCF7 breast = tested on: MCF7 breast
HCT-116 colon = tested on: HCT-116 colon
HCC-2998 colon = tested on: HCC-2998 colon
KM12 colon = tested on: KM12 colon

Measured: growth

COc1ccc(NC(=O)CSc2oc(-c3ccccc3)nc2S(=O)(=O)c2ccc(Cl)cc2)c(OC)c1
inactive: SR leukemia 65.2% | RPMI-8226 leukemia 49.9% | OVCAR-8 ovarian 34.3% | OVCAR-5 ovarian 107% | OVCAR-4 ovarian 64.6% | SK-OV-3 ovarian 83.2% | IGROV1 ovarian 93.5% | OVCAR-3 ovarian 75.3% | HS 578T breast 36.2% | NCI/ADR-RES ovarian 61.7% | T-47D breast 60.5% | BT-549 breast 61.7% | MDA-MB-435 melanoma 86.6% | SW-620 colon 81.7% | MCF7 breast 73.8% | HCT-116 colon 41.6% | HCC-2998 colon 83.5% | KM12 colon 71.9%

O=c1c2cccc3c(N4CCOCC4)ccc(c32)c2nc3ccccc3n12
inactive: SR leukemia 83.7% | RPMI-8226 leukemia 81.7% | OVCAR-8 ovarian 93.8% | OVCAR-5 ovarian 99.2% | OVCAR-4 ovarian 69.9% | SK-OV-3 ovarian 91.4% | IGROV1 ovarian 58.3% | OVCAR-3 ovarian 100% | HS 578T breast 40.2% | NCI/ADR-RES ovarian 93.9% | T-47D breast 38.1% | BT-549 breast 93.8% | MDA-MB-435 melanoma 104% | SW-620 colon 103% | MCF7 breast 24% | HCT-116 colon 87% | HCC-2998 colon 73.2% | KM12 colon 78.1%

CC(Cc1cccc2ccccc12)C(N)=O (centres undefined)
inactive: SR leukemia 101% | RPMI-8226 leukemia 102% | OVCAR-8 ovarian 108% | OVCAR-5 ovarian 94.9% | OVCAR-4 ovarian 107% | SK-OV-3 ovarian 102% | IGROV1 ovarian 96.8% | OVCAR-3 ovarian 113% | HS 578T breast 99.2% | NCI/ADR-RES ovarian 110% | T-47D breast 105% | BT-549 breast 105% | MDA-MB-435 melanoma 98.9% | SW-620 colon 108% | MCF7 breast 93% | HCT-116 colon 106% | HCC-2998 colon 106% | KM12 colon 110%

O=C(OCC(O)C(=O)NC12CC3CC(CC(C3)C1)C2)c1cccc(Br)c1 (centres undefined)
inactive: SR leukemia 84.9% | RPMI-8226 leukemia 94.6% | OVCAR-8 ovarian 95.9% | OVCAR-5 ovarian 101% | OVCAR-4 ovarian 98.2% | SK-OV-3 ovarian 102% | IGROV1 ovarian 103% | OVCAR-3 ovarian 109% | HS 578T breast 95.7% | NCI/ADR-RES ovarian 101% | T-47D breast 93.2% | BT-549 breast 115% | MDA-MB-435 melanoma 97% | SW-620 colon 99.2% | MCF7 breast 91.7% | HCT-116 colon 99% | HCC-2998 colon 114% | KM12 colon 107%

O=c1cc(-c2nccc3c2[nH]c2ccccc23)c2cc(Cl)ccc2o1
inactive: SR leukemia 15.2% | RPMI-8226 leukemia 39.3% | OVCAR-8 ovarian 54.4% | OVCAR-5 ovarian 111% | OVCAR-4 ovarian 56.6% | SK-OV-3 ovarian 41.3% | IGROV1 ovarian 61.3% | HS 578T breast 37.3% | NCI/ADR-RES ovarian 33.4% | T-47D breast 59.4% | BT-549 breast 36.1% | SW-620 colon 34.3% | MCF7 breast 27.2% | HCC-2998 colon 74.2% | KM12 colon 29%
active: OVCAR-3 ovarian 7.46% | MDA-MB-435 melanoma 1.21% | HCT-116 colon 8.73%

Oc1ccc(Cc2ccc(O)c3ncccc23)c2cccnc12
active: SR leukemia 9.74% | RPMI-8226 leukemia 8.21% | SK-OV-3 ovarian -17.2% | IGROV1 ovarian 7.8% | T-47D breast -3.14% | MCF7 breast 3.18%
inactive: OVCAR-8 ovarian 12.6% | OVCAR-5 ovarian 21.6% | OVCAR-4 ovarian 14.2% | OVCAR-3 ovarian 14.1% | HS 578T breast 36.6% | NCI/ADR-RES ovarian 20.2% | BT-549 breast 29.4% | MDA-MB-435 melanoma 12.6% | SW-620 colon 16.7% | HCT-116 colon 15.2% | HCC-2998 colon 19.2% | KM12 colon 15.8%

N#C/C(=N\Nc1ccccc1)C(=O)Nc1cc(-c2ccccc2)nn1-c1ccccc1
inactive: SR leukemia 62.3% | RPMI-8226 leukemia 18.5% | OVCAR-8 ovarian 40.6% | OVCAR-5 ovarian 72.2% | OVCAR-4 ovarian 22.1% | SK-OV-3 ovarian 31.3% | IGROV1 ovarian 30.6% | OVCAR-3 ovarian 12.4% | HS 578T breast 41.9% | NCI/ADR-RES ovarian 41.5% | BT-549 breast 16.2% | MDA-MB-435 melanoma 30.3% | SW-620 colon 20.2% | MCF7 breast 16.4% | HCT-116 colon 16.1% | HCC-2998 colon 40.7% | KM12 colon 36.8%
active: T-47D breast 9.7%

CCN(CC)CCCNC(=O)c1c2c(n3ccccc13)C(=O)c1ncccc1C2=O
inactive: HS 578T breast 37.5%
active: SR leukemia -22.6% | RPMI-8226 leukemia -23.8% | OVCAR-8 ovarian -56.1% | OVCAR-5 ovarian -8.93% | OVCAR-4 ovarian -83.4% | SK-OV-3 ovarian -41.4% | IGROV1 ovarian -40.3% | OVCAR-3 ovarian -39.5% | NCI/ADR-RES ovarian 3.02% | T-47D breast -64.4% | BT-549 breast -6.67% | MDA-MB-435 melanoma -58.7% | SW-620 colon -47% | MCF7 breast -52.9% | HCT-116 colon -70.5% | HCC-2998 colon -72.5% | KM12 colon -13.2%
